Experimental data published in PubChem BioAssay.
Unmarked numbers belong to inactive results. No rule for the calls is given here.

Each molecule was assayed against Pantothenate synthetase (Mycobacterium tuberculosis (strain ATCC 25618 / H37Rv)) (UniProt P9WIL5) (assay: Coupled enzyme confirmation of inhibitors against recombinant Mtb PanC (AID 375;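 also: 0% = full reaction with vehicle and 100% = no enzyme background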)). Conditions: coupled enzyme assay; at 10 µM, stronger effect = higher value.
Sequence of Pantothenate synthetase (Mycobacterium tuberculosis (strain ATCC 25618 / H37Rv)) (P9WIL5 whole entry, looked up): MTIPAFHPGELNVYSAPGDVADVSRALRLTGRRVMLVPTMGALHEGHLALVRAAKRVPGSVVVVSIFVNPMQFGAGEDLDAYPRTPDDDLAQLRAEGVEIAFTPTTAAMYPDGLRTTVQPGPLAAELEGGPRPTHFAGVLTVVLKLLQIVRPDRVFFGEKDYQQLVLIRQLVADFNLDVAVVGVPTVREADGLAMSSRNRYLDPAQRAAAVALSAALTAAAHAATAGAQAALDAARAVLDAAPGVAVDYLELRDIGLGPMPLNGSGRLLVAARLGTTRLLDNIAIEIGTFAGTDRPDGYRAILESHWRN

Q: Which inhibition does the source give for `COCCNC(=O)Cn1cc2c(n1)CCCCC2` here?
A: The inhibition was 1%.

Q: `COCC(=O)N(Cc1nc2ccccc2c(=O)[nH]1)Cc1cccs1` was tested. Which inhibition did it give?
A: Its inhibition is 0%.

Q: With `CC(=O)Nc1c(I)c(NC(C)=O)c(I)c(C(=O)O)c1I` as the molecule, how does the inhibition read?
A: Its inhibition is 1%.

Q: How did the inhibition turn out when `Cc1ccc(C(=O)CSc2nnc(-c3cccnc3)n2N)cc1` was run?
A: Its inhibition is 5%.

Q: With `CC1=C(C(=O)Nc2ccc(F)cc2)C(c2cccc(C)c2)n2nc(CCCO)nc2N1` (stereo unspecified) as the molecule, how does the inhibition read?
A: Its inhibition is 6%.

Q: With `COc1ccc(Cn2nnnc2C(c2ccncc2)N2CCOCC2)cc1` (stereo unspecified) as the molecule, how does the inhibition read?
A: The inhibition was 0%.
